Test results as given in PubChem BioAssay (EPA / NIEHS).
The source made the active and inactive calls. Rule for the calls: active = hit-call score of the fitted dose curve at least 0.9, where 1 is the maximum; inactive = score below 0.9.

Experiments:
Details in all cases: mRNA level, 48 h; actives raise or lower the signal
CYP4A11 (gene 1579) = assay: LTEA_HepaRG_CYP4A11: Life Technologies and Expression Analysis (LTEA) Assay for CYP4A11 using HepaRG (AID 2283486)
Summary of the method: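 Differentiated HepaRG cells, 48 h after plating, exposed in duplicate for 48 h to 8 half-log concentrations up to 100 uM in 0.5% DMSO in serum-free induction medium. CYP4A11 mRNA measured by TaqMan qRT-PCR, normalized to ACTB, GAPDH and POLR2A.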

[1] = read-out: Cytochrome P450 3A4 (Homo sapiens) (UniProt P08684); assay: LTEA_HepaRG_CYP3A4: Life Technologies and Expression Analysis (LTEA) Assay for CYP3A4 using HepaRG (AID 2283487)
Summary of the method: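 HepaRG, 48 h exposure, 8-pt CRC from 100 uM (half-log), 0.5% DMSO, duplicates; serum-free induction medium. Readout: CYP3A4 mRNA, qRT-PCR, ACTB/GAPDH/POLR2A normalization. Bidirectional fit vs DMSO.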

[2] = read-out: DNA damage-inducible transcript 3 (DDIT3), DDIT3 (gene 1649); assay: LTEA_HepaRG_DDIT3: Life Technologies and Expression Analysis (LTEA) Assay for DNA damage-inducible transcript 3 (DDIT3) using HepaRG (AID 2283488)
Summary of the method: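 Cells are human HepaRG liver cells treated for 48 h with eight half-log concentrations up to 100 uM in 0.5% DMSO. Transcript levels come from qRT-PCR normalized to three housekeeping genes, with activity fitted in both directions relative to vehicle.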

[3] = read-out: Pro-epidermal growth factor (Homo sapiens) (UniProt P01133); assay: LTEA_HepaRG_EGF: Life Technologies and Expression Analysis (LTEA) Assay for Epidermal growth factor (EGF) using HepaRG (AID 2283489)
Summary of the method: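 HepaRG cells (~100,000/well, 48 h pre-culture) exposed in duplicate for 48 h in serum-free induction medium to 8 half-log concentrations up to 100 uM in 0.5% DMSO. EGF mRNA by qRT-PCR, normalized to ACTB/GAPDH/POLR2A; bidirectional fit versus DMSO.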

[4] = read-out: Early growth response protein 1 (EGR1) transcription factor, EGR1 (gene 1958); assay: LTEA_HepaRG_EGR1: Life Technologies and Expression Analysis (LTEA) Assay for Early growth response protein 1 (EGR1) transcription factor using HepaRG (AID 2283490)
Summary of the method: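 EGR1 transcript levels quantified by qRT-PCR (Fluidigm arrays) against three housekeeping genes after 48 h chemical exposure of HepaRG cells. Eight-point half-log series topping at 100 uM, 0.5% DMSO vehicle, analyzed for gain or loss.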

[5] = read-out: Ezrin (EZR), EZR (gene 7430); assay: LTEA_HepaRG_EZR: Life Technologies and Expression Analysis (LTEA) Assay for Ezrin (EZR) using HepaRG (AID 2283491)
Summary of the method: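 Read-out is EZR transcript level by qRT-PCR, normalized to three housekeeping genes and fitted bidirectionally against the DMSO control. Human HepaRG cells received test chemicals for 48 h at eight half-log concentrations up to 100 uM in 0.5% DMSO.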

[6] = read-out: Cytochrome P450 3A7 (Homo sapiens) (UniProt P24462); assay: LTEA_HepaRG_CYP3A7: Life Technologies and Expression Analysis (LTEA) Assay for CYP3A7 using HepaRG (AID 2283492)
Summary of the method: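 Differentiated HepaRG cells in serum-free induction medium exposed 48 h in duplicate to 8-point half-log series from 100 uM top in 0.5% DMSO. CYP3A7 mRNA by qRT-PCR, normalized to ACTB/GAPDH/POLR2A, bidirectional fit versus DMSO.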

CYP3A5 (gene 1577) = assay: LTEA_HepaRG_CYP3A5: Life Technologies and Expression Analysis (LTEA) Assay for CYP3A5 using HepaRG (AID 2283493)
Summary of the method: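 Human HepaRG hepatic cells receive 48 h chemical treatment at eight concentrations (half-log steps from 100 uM) in 0.5% DMSO. Expression of CYP3A5 is quantified by Fluidigm qRT-PCR and normalized to three reference genes.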

[7] = read-out: Fatty Acid-Binding Protein 1 (FABP1), FABP1 (gene 2168); assay: LTEA_HepaRG_FABP1: Life Technologies and Expression Analysis (LTEA) Assay for Fatty Acid-Binding Protein 1 (FABP1) using HepaRG (AID 2283494)
Summary of the method: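 FABP1 expression by TaqMan qRT-PCR, normalised to three housekeeping genes, in HepaRG cells after 48 h chemical treatment. Eight-point half-log series topping at 100 uM in 0.5% DMSO, duplicates; gain or loss fitted relative to vehicle.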

[8] = read-out: Cytochrome P450 4A22 (Homo sapiens) (UniProt Q5TCH4); assay: LTEA_HepaRG_CYP4A22: Life Technologies and Expression Analysis (LTEA) Assay for Cytochrome P450 4A22 (CYP4A22) using HepaRG (AID 2283495)
Summary of the method: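 Differentiated HepaRG cells in serum-free induction medium exposed 48 h in duplicate to eight half-log concentrations up to 100 uM in 0.5% DMSO. CYP4A22 mRNA quantified by TaqMan qRT-PCR, normalized to ACTB, GAPDH and POLR2A; bidirectional fit versus DMSO.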

[9] = read-out: Cytochrome P450 7A1 (Homo sapiens) (UniProt P22680); assay: LTEA_HepaRG_CYP7A1: Life Technologies and Expression Analysis (LTEA) Assay for Cytochrome P450 7A1 (CYP7A1) using HepaRG (AID 2283496)
Summary of the method: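 HepaRG, 48 h exposure, 8-pt half-log series from 100 uM, 0.5% DMSO vehicle, duplicates. Readout: TaqMan qRT-PCR mRNA vs three housekeeping genes; bidirectional curve fit against DMSO baseline.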

[10] = read-out: Glutathione S-Transferase (GSTA2), GSTA2 (gene 2939); assay: LTEA_HepaRG_GSTA2: Life Technologies and Expression Analysis (LTEA) Assay for Glutathione S-Transferase (GSTA2) using HepaRG (AID 2283497)
Summary of the method: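 GSTA2 transcript levels came from Fluidigm TaqMan qRT-PCR normalized to three housekeeping genes, fitted in both directions against DMSO. HepaRG cultures received chemicals for 48 h in serum-free induction medium (0.5% DMSO), 8 half-log concentrations up to 100 uM, duplicate.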

[11] = read-out: Glutamate-cysteine ligase catalytic (GCLC), GCLC (gene 2729); assay: LTEA_HepaRG_GCLC: Life Technologies and Expression Analysis (LTEA) Assay for Glutamate-cysteine ligase catalytic (GCLC) using HepaRG (AID 2283498)
Summary of the method: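 Expression by TaqMan qRT-PCR, normalized to three housekeeping genes (ACTB, GAPDH, POLR2A), with up- or down-regulation fitted against DMSO. HepaRG cells dosed in duplicate for 48 h with 8 half-log concentrations up to 100 uM, vehicle 0.5% DMSO.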

[12] = read-out: growth arrest and DNA damage 45 (GADD45G), GADD45G (gene 10912); assay: LTEA_HepaRG_GADD45G: Life Technologies and Expression Analysis (LTEA) Assay for growth arrest and DNA damage 45 (GADD45G) using HepaRG (AID 2283499)
Summary of the method: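 Differentiated human HepaRG cells, 48 h post-plating, exposed 48 h in serum-free induction medium to 8 half-log concentrations (top 100 uM, 0.5% DMSO) in duplicate. GADD45G mRNA measured by Fluidigm TaqMan qRT-PCR, normalized to ACTB, GAPDH, POLR2A; bidirectional fit versus DMSO.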

[13] = read-out: Glutamate-cysteine ligase regulatory (GCLM), GCLM (gene 2730); assay: LTEA_HepaRG_GCLM: Life Technologies and Expression Analysis (LTEA) Assay for Glutamate-cysteine ligase regulatory (GCLM) using HepaRG (AID 2283500)
Summary of the method: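 Endpoint is GCLM transcript level by qRT-PCR, normalized to three housekeeping genes, after 48 h chemical exposure of human HepaRG cells (0.5% DMSO vehicle, top 100 uM, half-log dilutions). Fitting was bidirectional relative to DMSO.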

[14] = read-out: Heat shock 70 kDa protein 1 (HSPA1A), gene 3303; assay: LTEA_HepaRG_HSPA1A: Life Technologies and Expression Analysis (LTEA) Assay for Heat shock 70 kDa protein 1 (HSPA1A) using HepaRG (AID 2283502)
Summary of the method: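 Cells were plated and cultured for 48 h, then switched to serum-free induction medium. Chemicals were added at eight half-log concentrations up to 100 uM for 48 h. RNA was then isolated and HSPA1A measured by qRT-PCR with bidirectional curve fitting against DMSO.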

[15] = read-out: Hypoxia-inducible factor 1-alpha (Homo sapiens) (UniProt Q16665); assay: LTEA_HepaRG_HIF1A: Life Technologies and Expression Analysis (LTEA) Assay for Hypoxia-inducible factor 1 (HIF1A) Trancription factor using HepaRG (AID 2283503)
Summary of the method: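 HIF1A transcript level read by qRT-PCR (ACTB, GAPDH, POLR2A normalization) after 48 h chemical exposure of HepaRG cultures. Eight half-log concentrations, top 100 uM, 0.5% DMSO vehicle, duplicates; bidirectional curve fit against DMSO baseline.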

[16] = read-out: 3-Hydroxy-3-Methylglutaryl-CoA Synthase 2 (HMGCS2), HMGCS2 (gene 3158); assay: LTEA_HepaRG_HMGCS2: Life Technologies and Expression Analysis (LTEA) Assay for 3-Hydroxy-3-Methylglutaryl-CoA Synthase 2 (HMGCS2) using HepaRG (AID 2283504)
Summary of the method: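 Human HepaRG cells in serum-free induction medium were exposed in duplicate for 48 h to 8-point half-log series from 100 uM top in 0.5% DMSO. HMGCS2 mRNA measured by TaqMan qRT-PCR, normalised to ACTB, GAPDH, POLR2A; bidirectional fit versus DMSO.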

HGF (gene 3082) = assay: LTEA_HepaRG_HGF: Life Technologies and Expression Analysis (LTEA) Assay for Hepatocyte Growth Facto (HGF) using HepaRG (AID 2283505)
Summary of the method: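 Differentiated HepaRG cells in serum-free induction medium exposed 48 h in duplicate, 8 half-log concentrations from 100 uM in 0.5% DMSO. HGF mRNA by qRT-PCR, normalised to ACTB, GAPDH, POLR2A; bidirectional fitting.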

[17] = read-out: Glutathione S-transferase M3 (GSTM3), GSTM3 (gene 2947); assay: LTEA_HepaRG_GSTM3: Life Technologies and Expression Analysis (LTEA) Assay for Glutathione S-transferase M3 (GSTM3) using HepaRG (AID 2283501)
Summary of the method: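 Differentiated human HepaRG cells were exposed in duplicate for 48 h in serum-free induction medium, 8 points from 100 uM top in half-log steps, 0.5% DMSO. GSTM3 mRNA was measured by TaqMan qRT-PCR, normalized to ACTB, GAPDH and POLR2A; bidirectional fit versus DMSO.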

Sequence of Cytochrome P450 3A7 (Homo sapiens) (P24462 whole entry, looked up): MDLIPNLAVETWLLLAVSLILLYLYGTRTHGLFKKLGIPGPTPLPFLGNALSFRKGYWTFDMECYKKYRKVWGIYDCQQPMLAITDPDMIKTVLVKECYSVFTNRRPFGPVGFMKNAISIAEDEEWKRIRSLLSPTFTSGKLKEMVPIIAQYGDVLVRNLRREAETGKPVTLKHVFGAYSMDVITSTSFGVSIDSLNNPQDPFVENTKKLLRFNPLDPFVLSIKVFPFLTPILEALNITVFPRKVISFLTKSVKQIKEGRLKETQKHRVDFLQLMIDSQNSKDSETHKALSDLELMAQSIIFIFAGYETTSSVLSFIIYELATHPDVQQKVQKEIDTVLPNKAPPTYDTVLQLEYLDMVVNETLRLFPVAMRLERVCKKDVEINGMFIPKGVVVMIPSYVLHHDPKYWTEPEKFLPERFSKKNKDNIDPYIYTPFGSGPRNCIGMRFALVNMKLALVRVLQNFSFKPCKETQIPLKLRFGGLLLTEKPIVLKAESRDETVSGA
Sequence of Hypoxia-inducible factor 1-alpha (Homo sapiens) (Q16665 whole entry, looked up): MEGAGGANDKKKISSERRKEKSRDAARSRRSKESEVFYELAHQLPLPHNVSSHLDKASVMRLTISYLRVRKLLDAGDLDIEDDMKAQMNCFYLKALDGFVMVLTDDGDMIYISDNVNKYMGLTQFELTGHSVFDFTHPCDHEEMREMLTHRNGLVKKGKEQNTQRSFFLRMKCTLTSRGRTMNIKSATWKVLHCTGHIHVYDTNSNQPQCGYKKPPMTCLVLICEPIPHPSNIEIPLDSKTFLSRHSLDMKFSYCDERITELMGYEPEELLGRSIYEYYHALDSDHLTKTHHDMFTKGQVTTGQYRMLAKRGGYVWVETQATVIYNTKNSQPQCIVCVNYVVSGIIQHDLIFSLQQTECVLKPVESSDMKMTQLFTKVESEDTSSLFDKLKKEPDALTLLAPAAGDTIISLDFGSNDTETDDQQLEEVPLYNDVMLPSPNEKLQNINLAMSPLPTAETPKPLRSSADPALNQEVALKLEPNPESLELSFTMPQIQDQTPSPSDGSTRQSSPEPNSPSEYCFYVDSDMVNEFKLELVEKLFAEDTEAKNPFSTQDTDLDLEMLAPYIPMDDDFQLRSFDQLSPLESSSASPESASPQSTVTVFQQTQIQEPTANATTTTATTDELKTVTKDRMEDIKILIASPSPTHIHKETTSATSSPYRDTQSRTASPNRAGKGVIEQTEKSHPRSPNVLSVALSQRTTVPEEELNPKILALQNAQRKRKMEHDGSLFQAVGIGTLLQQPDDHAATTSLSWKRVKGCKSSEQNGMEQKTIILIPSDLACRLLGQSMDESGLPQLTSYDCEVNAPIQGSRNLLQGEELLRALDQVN
Sequence of Cytochrome P450 3A4 (Homo sapiens) (P08684 whole entry, looked up): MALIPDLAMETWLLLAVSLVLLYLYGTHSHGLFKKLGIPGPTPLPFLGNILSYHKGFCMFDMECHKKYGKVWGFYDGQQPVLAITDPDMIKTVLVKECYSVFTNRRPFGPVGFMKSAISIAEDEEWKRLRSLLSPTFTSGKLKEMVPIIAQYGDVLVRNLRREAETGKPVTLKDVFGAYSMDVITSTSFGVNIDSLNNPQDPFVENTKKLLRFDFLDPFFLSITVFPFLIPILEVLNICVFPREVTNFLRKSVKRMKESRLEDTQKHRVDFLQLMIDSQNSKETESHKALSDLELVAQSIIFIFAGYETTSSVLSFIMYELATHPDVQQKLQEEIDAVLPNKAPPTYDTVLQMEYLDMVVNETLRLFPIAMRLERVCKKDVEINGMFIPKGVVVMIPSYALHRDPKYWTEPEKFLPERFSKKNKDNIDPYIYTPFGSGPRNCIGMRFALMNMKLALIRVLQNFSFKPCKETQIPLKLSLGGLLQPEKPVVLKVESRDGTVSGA

c1ccc(C2CO2)cc1 (stereo not given)
outcome (CYP4A11 (gene 1579)): inactive | outcome [1]: inactive | outcome [2]: inactive | outcome [3]: inactive | outcome [4]: inactive | outcome [5]: inactive | outcome [6]: inactive | outcome (CYP3A5 (gene 1577)): inactive | outcome [7]: inactive | outcome [8]: inactive | outcome [9]: inactive | outcome [10]: inactive | outcome [11]: inactive | outcome [12]: inactive | outcome [13]: inactive | outcome [14]: inactive | outcome [15]: inactive | outcome [16]: inactive | outcome (HGF (gene 3082)): inactive

Nc1ccc(Cc2ccc(N)cc2)cc1
outcome (CYP4A11 (gene 1579)): inactive | outcome [1]: inactive | outcome [2]: inactive | outcome [3]: inactive | outcome [4]: inactive | outcome [5]: inactive | AC50 [6]: 21.4 µM (active) | outcome (CYP3A5 (gene 1577)): inactive | outcome [7]: inactive | outcome [8]: inactive | outcome [9]: inactive | outcome [10]: inactive | outcome [11]: inactive | outcome [12]: inactive | outcome [13]: inactive | outcome [17]: inactive | outcome [14]: inactive | outcome [15]: inactive | outcome [16]: inactive | outcome (HGF (gene 3082)): inactive

CCN(CC)N=O
outcome (CYP4A11 (gene 1579)): inactive | outcome [1]: inactive | outcome [2]: inactive | outcome [3]: inactive | outcome [5]: inactive | outcome [6]: inactive | outcome (CYP3A5 (gene 1577)): inactive | outcome [7]: inactive | outcome [8]: inactive | outcome [10]: inactive | outcome [11]: inactive | outcome [12]: inactive | outcome [13]: inactive | outcome [17]: inactive | outcome [14]: inactive | outcome [15]: inactive | outcome [16]: inactive | outcome (HGF (gene 3082)): inactive

Nc1ccc(N=Nc2ccccc2)cc1
AC50 (CYP4A11 (gene 1579)): 13.3 µM (active) | AC50 [2]: 32.4 µM (active) | outcome [3]: inactive | AC50 [4]: 29.4 µM (active) | outcome [5]: inactive | AC50 (CYP3A5 (gene 1577)): 14.2 µM (active) | AC50 [7]: 21.4 µM (active) | AC50 [8]: 13.3 µM (active) | AC50 [9]: 16.4 µM (active) | AC50 [10]: 15.1 µM (active) | AC50 [11]: 7.79 µM (active) | AC50 [12]: 15.6 µM (active) | outcome [13]: inactive | AC50 [17]: 13.2 µM (active) | AC50 [14]: 34 µM (active) | outcome [15]: inactive | AC50 [16]: 24.6 µM (active) | outcome (HGF (gene 3082)): inactive
